# USP1-UAF1 inh: Inhibitors of USP1/UAF1: Primary Screen; Ubiquitin carboxyl-terminal hydrolase 1 (Homo sapiens), O94782; recombinant USP1/UAF1, Ub-Rhodamine cleavage fluorescence; Potency, µM (highest dose often 57.1 µM), hits mostly inhibitors; actives 0.23% (n = 390,000); AID 743255, 2014; further: nearly all actives have a fitted effect of over 60% in size
# Target sequence (O94782 whole entry, looked up): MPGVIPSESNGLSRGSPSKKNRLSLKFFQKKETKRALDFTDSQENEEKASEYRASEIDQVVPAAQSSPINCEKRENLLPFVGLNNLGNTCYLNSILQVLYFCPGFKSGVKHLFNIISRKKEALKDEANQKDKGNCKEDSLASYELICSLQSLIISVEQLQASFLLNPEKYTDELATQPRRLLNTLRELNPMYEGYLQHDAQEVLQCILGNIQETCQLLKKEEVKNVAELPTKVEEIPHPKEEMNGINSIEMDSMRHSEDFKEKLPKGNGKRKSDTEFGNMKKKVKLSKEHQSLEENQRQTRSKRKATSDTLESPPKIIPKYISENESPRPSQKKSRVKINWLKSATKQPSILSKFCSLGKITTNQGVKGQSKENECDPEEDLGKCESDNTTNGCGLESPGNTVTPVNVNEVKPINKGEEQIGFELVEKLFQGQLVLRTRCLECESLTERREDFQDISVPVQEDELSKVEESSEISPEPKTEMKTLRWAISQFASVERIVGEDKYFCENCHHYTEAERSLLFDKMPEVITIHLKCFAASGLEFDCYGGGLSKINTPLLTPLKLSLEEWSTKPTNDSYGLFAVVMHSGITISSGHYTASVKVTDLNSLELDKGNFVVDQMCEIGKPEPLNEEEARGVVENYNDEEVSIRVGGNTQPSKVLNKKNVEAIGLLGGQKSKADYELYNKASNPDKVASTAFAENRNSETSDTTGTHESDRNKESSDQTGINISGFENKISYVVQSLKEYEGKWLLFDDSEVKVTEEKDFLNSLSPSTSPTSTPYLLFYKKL
#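 1 nM enzyme complex + cpd, 15 min RT; start with Ub-Rho 150nM final; kinetic fluorescence ex 480/em 540, 6 reads q60 s. Buffer 50mM HEPES pH 7.8, 0.5mM EDTA, 0.1 mg/ml BSA, 1mM TCEP, 0.01% Tween-20.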
# Tau ThT inhib: qHTS for Inhibitors of Tau Fibril Formation, Thioflavin T Binding; actives 2.1% (n = 270,000); Potency, µM (doses to about 57.4 µM), usual class: inhibitors; recombinant tau K18 P301L, heparin-induced fibrillization, ThT fluorescence; Microtubule-associated protein tau (Homo sapiens), P10636; further: nearly all actives have a fitted effect of over 55% in size
#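 Tau K18 P301L fragment (15 uM unlabeled plus 0.24 uM Alexa 594-labeled) in 100 mM sodium acetate pH 7 with compound, fibrillization induced by 20 uM heparin for 6 hr at 37 C. Thioflavin T (30 uM) added, fluorescence read after 1 hr (ex 450, em 510 nm).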
# Tau fluor counter: Counterscreen qHTS for Inhibitors of Tau Fibril Formation, Fluorescence Polarization; tau K18 P301L (four-repeat tau fragment) Alexa594 fluorescence, heparin fibrillization; Potency, µM (highest dose often 57.7 µM); actives 0.93% (n = 280,000); AID 1463, 2008; further: nearly all actives have a fitted effect of over 55% in size
#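 Human K18 P301L tau (15 uM unlabeled plus 0.24 uM Alexa 594-labeled, final) in 100 mM sodium acetate pH 7 was mixed with compound and 20 uM heparin and incubated 6 hr at 37 C.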
# Coupling enz: qHTS Assay for Inhibitors of Fructose-1,6-bisphosphate Aldolase from Giardia Lamblia: Coupling assay counterscreen | coupling enzyme system counterscreen, AmpLite Red fluorescence | activity change, negative = inhibition, % at 58.2 µM, hits read low | actives 0.67% (n = 290,000) | AID 2472, 2010; in the data active means activity change below about -30%
#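 Final compound at 57.5 uM, incubated 10 min at RT with coupling enzyme reagent (glyceraldehyde-3-phosphate), then 20 min with substrate and AmpLite Red detection. Fluorescence read at 525/598 nm; tests interference with the coupling assay, not aldolase inhibition.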
# Tau FP inhib: qHTS for Inhibitors of Tau Fibril Formation, Fluorescence Polarization. actives 0.39% (n = 280,000). AID 1468, 2008. Potency, µM (top dose mostly 57.7 µM), hits mostly inhibitors. K18 P301L tau heparin fibrillization, Alexa594 FP, 6 h; further: nearly all actives have a fitted effect of over 55% in size
#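 Human tau K18 […] P301L fragment, 15 uM unlabeled plus 0.24 uM Alexa 594-labeled tau (final), with compound and 20 uM heparin in 100 mM sodium acetate pH 7; 6 hr at 37 C, then Alexa 594 FP read.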
# Numbers stand for hits; . = inactive; ? = inconclusive; / = not tested or not shown; ! = not confirmed by another sample; [ ] = another dose, or the depositor's remark. Hits are enriched below; roughly 2.3% of the tested compounds scored in any of these assays. Unless noted, the call rests on the fitted dose curve; in most records, active means well fitted curve in the direction sought with a large enough effect; inconclusive means small, poorly fitted or top-dose-only effect, or another doubt; inactive means no such curve, though single readings can be large; an effect the other way counts as inactive or inconclusive.
SMILES,USP1-UAF1 inh,Tau ThT inhib,Tau fluor counter,Coupling enz,Tau FP inhib
CC(=C\c1ccccc1)/C=C1/SC(=S)N(CCC(=O)O)C1=O,.,/,/,.,/
CC1(OC(=O)c2ccc(Cl)nc2)C(=O)C=C2C=C(c3ccc(C#N)cc3)OC=C2C1=O (configuration not stated),/,25µM,?,.,?
CCOc1cc(C2C(C#N)=C(N)SC(N)=C2C#N)ccc1OCCN1CCOCC1,.,25µM,.,.,?
O=C(NCCc1ccccc1)c1ccc(Nc2nc3ccccc3n3nnnc23)cc1,.,.,.,/,?
Nc1nc2ccc(S(=O)(=O)N3CCCCC3)cc2s1,?,32µM,.,.,?
Cc1cc(N(C)C)ccc1N=Nc1ccc(N)cc1,.,/,/,/,/
CCC(C(=O)NCc1ccco1)N(C(=O)CNS(=O)(=O)c1ccc(C)cc1)c1ccccc1F (configuration not stated),.,/,/,.,/
CCOc1ccc(S(=O)(=O)N2CCN(C(=O)CCC(=O)N3CCOCC3)CC2)cc1,.,/,/,/,/
CC(=O)NC1=NC(=O)/C(=C/c2cn(C(C)=O)nc2-c2ccccc2)S1,.,28µM,.,.,?
Fc1ccc(Nc2nc3ccccc3s2)cc1,.,.,.,.,.
CC(C)=CCc1c(O)ccc(C(=O)Cc2ccccc2)c1O,.,.,?,.,14.1µM
CCNc1cc(N2CCCC2)ccc1[N+](=O)[O-],.,11µM,.,.,.
Cc1nc(N)sc1-c1csc(Nc2ccc(Cl)cn2)n1,.,7.9µM,14µM[quencher],.,.
Cc1ccc(OCC(=O)Nc2nnc(SCc3cc(=O)n4cccc(C)c4n3)s2)cc1,.,.,.,/,.
CC1CC=C2C(C#N)=C(N)C(C#N)(C#N)C(c3cccs3)C2C1 (configuration not stated),?,?,.,.,?
COc1ccc(C2C(C#N)=C(N)OC(C(C)(C)C)=C2C#N)cc1OC (configuration not stated),.,?,.,-37,.
Cc1c(C(=O)Nc2ccc(Br)cc2)cnn1C,.,.,.,.,.
COC(=O)CCC(=O)OC1(C)C(=O)C2=CN(Cc3ccc(OC)cc3)C(c3ccc(OC)cc3)=CC2=C(Br)C1=O (configuration not stated),.,.[11.5 µM],.[11.6 µM],.,.[11.6 µM]
O=C(N/N=C/c1c[nH]c2ccccc12)c1cc(Br)ccc1O,.,/,/,.,/
O=C(CSc1ccccc1)Nc1nnc(COc2ccc(Cl)cc2)s1,.,28µM,?,.,?
CC1(C)CCN2CCC(C)(C)c3c(O)ccc1c32,?,/,/,-30,/
Cc1ccc(Sc2ccc(N3CCCC(C(=O)Nc4ccc(Br)cc4)C3)nn2)cc1 (configuration not stated),.,.,.,/,.
COC(c1ccccc1)(c1ccccc1)C(Oc1nccc(C)n1)C(=O)O (configuration not stated),.,/,/,.,/
COc1ccc(-c2nc(N)nc(C)c2Oc2ccccc2Br)c(O)c1,.,.,17.8µM[quencher],.,.
N#C/C(=C\c1ccc(Sc2ccccc2)o1)c1nc2ccccc2[nH]1,.,.,.,.,?
SMILES,USP1-UAF1 inh,Tau ThT inhib,Tau fluor counter,Coupling enz,Tau FP inhib
Cc1cc(C(=O)CSc2nnnn2-c2ccccc2)c(C)n1-c1ccc2c(c1)OCO2,.,?,?,.,.
COc1ccc(-c2nc(SCC(=O)NC3CCCC3)c(-c3ccccc3)[nH]2)cc1OC,.,?,14µM[quencher],/,?
CO/N=C/c1ccc(N2CCCC2)c([N+](=O)[O-])c1,.,?,.,.,.
COC/C=C/C1=CC2=CC(=O)C(C)(OC(=O)C3CCCC3)C(=O)C2=CO1 (configuration not stated),?,25µM,?,.,10µM
Cc1ccc(N=Nc2c(O)ccc3n[nH]nc23)cc1,.,3.55µM,?,.,.
Cc1nc(S/C(=C/c2ccc(-c3ccc(C(=O)O)cc3)o2)C(=O)O)n[nH]1,?,4.5µM,.,.,.
COC(=O)C1=C(C)N(CCc2ccccc2)C(=O)/C1=C\c1ccco1,.,17.8µM,.,.,.
O=C1NNC(c2ccccc2)=N/C1=C\c1ccco1,.,18µM,?,.,?
CCOC(=O)CCN1C(=O)[C@H]2[C@H]3[C@H](O)[C@H](O)C/C(=N/OC/C=C(\C)CCC=C(C)C)[C@@H]3CC[C@@H]2C1=O,/,.[11.5 µM],.[11.6 µM],.,.[11.6 µM]
C#CCN1C(=O)S/C(=C/C=C/c2ccc(N(C)C)cc2)C1=O,.,1.58µM,.,.,?
COC(=O)c1cnc(N2CCN(c3ccccc3F)CC2)c2ccccc12,.,?,.,/,.
COc1cc2c(cc1O)C(Cc1ccc(O)cc1)[N+](C)(C)CC2 (configuration not stated),/,.,.,.,.
COc1ccc(N=C2NC(=O)/C(=C\C=C\c3ccco3)S2)cc1,.,8.9µM,?,.,?
Cc1ccc(C(=O)Nc2ccc(S(=O)(=O)Nc3ncccn3)cc2)cc1[N+](=O)[O-],.,/,/,.,/
COc1cccc(CN2CCNC(=O)C2CC(=O)N2CCCCO2)c1OC (configuration not stated),.,.,.,-45,.
CCN(CC)C(=O)Cn1cc(SCC(=O)Nc2ccccc2F)c2ccccc21,.,.,.,/,.
[O-]/C(=C(\C(=S)Nc1cccc2ccccc12)[n+]1ccccc1)c1cccs1,.,?,.,.,.
CC(C)=CCC/C(C)=C/CO/N=C1/C[C@@H](O)[C@@H](O)[C@@H]2[C@@H]3C(=O)N(C(C)(C)C)C(=O)[C@H]3CC[C@@H]12,/,.[11.5 µM],.[11.6 µM],.,.[11.6 µM]
O=C1/C(=C/c2cccnc2)SC(=S)N1c1ccccc1,.,.,.,.,.
CC(Cc1ccc(O)c(O)c1)(NN)C(=O)O (configuration not stated),/,14.1µM,.,.,?
CCOc1ccc(NC(=O)N2CCC(CN3CCCCCC3)CC2)cc1,?,?,.,/,.
C=C(C)COc1ccc(-c2nc(N)ncc2Oc2ccccc2OC)c(O)c1,.,.,?,.,?
CCCCCC[N+](C)(C)CCSSCC[N+](C)(C)CCCCCC,.,7.1µM,.,.,?
CN=c1sc2c(n1C)C(=O)c1ccccc1C2=O,16µM,/,/,/,/
COc1ccc2cc(C3CC(c4ccco4)=NN3S(C)(=O)=O)c(Cl)nc2c1 (configuration not stated),.,?,.,.,.
COc1cc(-c2nc3nc(C)cc(C)n3c2Nc2ccc(Cl)cc2)ccc1O,.,?,?,/,.
